Screens deposited in PubChem BioAssay by National Center for Advancing Translational Sciences (NCATS).
TDP1 cell CPT = growth inhibition of DT40 Tdp1-/-;hTDP1 cells with camptothecin (screen for TDP1 inhibitors). chicken DT40 Tdp1-/-;hTDP1 cells + 20 nM CPT, ATP luminescence, 48 h. AID 686979. Potency, µM (titrated, usually from 46.2 µM), without a hit: at the top dose activity change, negative = growth inhibition, most hits filed as inhibitors. 420,000 compounds, 12% hits; also: potency is read from the fitted curve at half-maximal effect; nearly all actives have a fitted effect of over 55% in size
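Chicken DT40 Tdp1-/- cells stably complemented with human TDP1 were seeded at 400 cells/well in medium containing 20 nM camptothecin, exposed to pin-transferred compounds, and grown at 37 °C for at least 48 hr. Viability was read as ATP luminescence.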
DT40 TDP1 no CPT = qHTS for Inhibitors of human tyrosyl-DNA phosphodiesterase 1 (TDP1): qHTS in cells in absence of CPT; DT40 Tdp1-/- hTDP1 cells, no CPT, ATP luminescence, 48 h; 420,000 compounds, 15% hits; Potency, µM (top dose mostly 46.2 µM), for inactives: top-dose activity change, negative = growth inhibition, usual class: inhibitors; also: potency is read from the fitted curve at half-maximal effect; nearly all actives have a fitted effect of over 55% in size
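A cellular qHTS used chicken DT40 cells lacking endogenous Tdp1 but carrying stably transfected human TDP1. Compounds were applied without camptothecin, and cell growth kinetics were judged by ATP-dependent luminescence after ≥48 hr.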
ELG1 DNA repair = ELG1-dependent DNA repair inhibition. HEK293T ELG1-luciferase reporter, luminescence, 16 h; DNA damage induced by 5-fluorouridine. Potency, µM (top dose mostly 46.1 µM), without a hit: top-dose activity change, negative = inhibition, hits mostly inhibitors. 330,000 compounds, 2.3% hits; also: potency is read from the fitted curve at half-maximal effect; nearly all actives have a fitted effect of over 55% in size
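DMSO vehicle served as the neutral condition. Each well held 2,000 cells given 5-fluorouridine plus compound; after 16 hr at 37 °C/5% CO2, ONE-Glo was added and luciferase measured 30 min later.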
IL1B secr inh = blocks inflammasome-driven IL-1 beta release. THP-1 LPS/ATP IL-1B secretion, AlphaLISA, 16 h; active compounds read low. activity change, % at 57.5 µM. 360,000 compounds, 4.7% hits. AID 743279; in the data active = activity change below about -50%; inconclusive = mostly about -30% to -49%
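Secreted IL-1B measured by AlphaLISA bead assay after 16 h compound exposure of THP-1 cells; compounds (final up to 57.5 uM) added 1 h before LPS (250 ng/mL) and ATP (1.25 mM) stimulation; lower signal means less secretion.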
RORgamma inh = inhibitors of mouse ROR gamma transcriptional activity. AID 2551. Drosophila S2 Gal4-RORgamma UAS-luciferase reporter, 20 h. 310,000 compounds, 5.4% hits. P51450. Potency, µM (series often up to 53.6 µM), without a hit: at the top dose activity change, negative = inhibition, usual class: inhibitors; also: potency is read from the fitted curve at half-maximal effect; nearly all actives have a fitted effect of over 60% in size
Target sequence (P51450 whole entry, looked up, the tested form may be a part): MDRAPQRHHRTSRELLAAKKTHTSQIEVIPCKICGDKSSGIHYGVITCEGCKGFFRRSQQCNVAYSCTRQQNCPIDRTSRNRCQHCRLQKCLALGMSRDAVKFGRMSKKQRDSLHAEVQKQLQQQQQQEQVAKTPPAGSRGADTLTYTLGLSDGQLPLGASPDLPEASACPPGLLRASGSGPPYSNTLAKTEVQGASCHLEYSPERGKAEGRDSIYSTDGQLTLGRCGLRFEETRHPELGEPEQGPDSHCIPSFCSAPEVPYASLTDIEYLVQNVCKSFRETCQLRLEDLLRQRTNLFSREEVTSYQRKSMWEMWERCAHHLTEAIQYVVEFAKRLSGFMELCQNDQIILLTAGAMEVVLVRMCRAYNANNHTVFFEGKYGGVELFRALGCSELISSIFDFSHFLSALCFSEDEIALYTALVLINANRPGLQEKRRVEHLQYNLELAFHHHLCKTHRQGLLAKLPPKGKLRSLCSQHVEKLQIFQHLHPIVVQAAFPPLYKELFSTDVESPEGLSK
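Drosophila S2 cells stably expressing Gal4-DBD/mouse RORγ fusion under metallothionein promoter plus UAS-luciferase; compound 1 h, then 700 uM CuSO4 induction for 20 h at ambient temperature; inhibition read as reduced luminescence.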
VP16 counter = inhibits Gal4-VP16 luciferase reporter, ROR gamma counter-screen. Potency, µM (series often up to 53.6 µM), without a hit: top-dose activity, negative = inhibition, hits mostly inhibitors. Drosophila S2 Gal4-VP16 UAS-luciferase, luminescence, 20 h. 310,000 compounds, 3.5% hits. AID 2546;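 also: Gal4-VP16 expression switched on by copper sulfate through the metallothionein promoter; potency is read from the fitted curve at half-maximal effect; nearly all actives have a fitted effect of over 50% in size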
The depositor's hits bear a star; u = inconclusive; x = not tested or not shown; [ ] = remark or other dose. Only some compounds are listed: those with a hit (about 21% of all), similar ones and a draw of the others. Unless noted, calls follow the shape of the dose curve; as a rule, active = well fitted curve in the direction sought with a large enough effect; inconclusive = small, poorly fitted or top-dose-only effect, or another doubt; inactive = no such curve, though single readings can be large; an effect the other way counts as inactive or inconclusive. % is scaled to controls: 0 for no effect and ±100 for the full control effect.

SMILES	TDP1 cell CPT	DT40 TDP1 no CPT	ELG1 DNA repair	IL1B secr inh	RORgamma inh	VP16 counter
Cc1cc(C)cc(-n2ncc3c2CCCC3NC(=O)c2ccccc2N2CCOCC2)c1 (stereo not drawn)	u	16µM*	-19%	-19	-39%	-7%
CN(C)S(=O)(=O)c1ccc(NC(=O)C2CCCN(C(=O)c3ccc(Cl)cc3)C2)cc1 (stereo not drawn)	u	u	-3%	72	u	-29%
CC/C=C\C/C=C\C/C=C\C/C=C\C/C=C\CCCC(=O)O	u	u	x	x	-2%	1%
CCOc1ccc(N2CC(C(=O)Nc3cc(S(=O)(=O)N4CCCCC4)ccc3C)CC2=O)cc1 (stereo not drawn)	u	u	-21%	-2	x	x
O=C(c1ccccc1NS(=O)(=O)c1ccc(Br)cc1)N1CCOCC1	-6%	2%	-1%	-53*	-5%	5%
CC(=O)c1cccc(Nc2nc(-c3sc(C)nc3C)cs2)c1	u	u	16µM*	-57*	x	x
COc1cc2nc(Cl)nc(N3CCCCC3)c2cc1OC	-15%	26µM*	u	-61*	-3%	-4%
CCCC(=O)N(c1ccc2oc(C)c(C(C)=O)c2c1)S(=O)(=O)c1ccc(C)c([N+](=O)[O-])c1	18µM*	16µM*	u	9	u	u
Cc1onc(-c2ccc3c(c2)OCO3)c1-c1ccc2[nH]ccc2c1	18µM*	16µM*	u	-57*	15%	-6%
Fc1ccc(CNCc2ccco2)cc1	-23%	18%	11%	-2	11%	1%
CN(C(=O)COC(=O)C1COc2ccccc2O1)C1(C#N)CCCCC1 (stereo not drawn)	7%	5%	-1%	0	x	x
COc1ccc(Cc2nc3ccc(C(=O)NC4CCOC4)cc3o2)cc1 (stereo not drawn)	-4%	14%	0%	33	26%	21%
CCOc1ccc(CCNC(=O)c2cnc3sc(N4CCCCC4)nn3c2=O)cc1	u	-25%	x	x	x	x
O=C(c1ccccc1F)N1CCN(S(=O)(=O)c2ccc3c(c2)OCCO3)CC1	12µM*	u	u	-16	-15%	1%
Cc1ccc(Cl)cc1NC(=O)c1oc2ccc(S(=O)(=O)N3CCCCC3)cc2c1C	-14%	-24%	x	x	x	x
Cc1ccc(CNC(=O)Nc2ccccc2)c(C)c1	6%	-20%	u	0	-11%	-12%
CCCCCCC1CCC(C(=O)NC(C(=O)O)C(C)C)CC1 (stereo not drawn)	-29%	-29%	x	x	x	x
O=C(NNc1ccccc1F)c1sccc1Cl	-21%	u	x	x	x	x
CCC(C)NC(=O)c1c(C)oc2ncn(CC(C)C)c(=O)c12 (stereo not drawn)	-29%	u	x	x	x	x
COc1cccc(CN(C)CC(=O)Nc2c(C)cccc2C(C)C)c1	u	u	u	-29	5%	-17%
Cc1ccc(NC(=O)c2ccc(=O)[nH]c2)cc1S(=O)(=O)N1CCCCC1	-21%	-13%	11%	-3	4%	0%
S=C(NCc1ccccc1)Nc1ccc2ccccc2c1	10%	2%	u	-76*	4µM*	11µM*
COc1ccc(S(=O)(=O)N2CCCCCC2)cc1Br	-14%	-23%	7%	-5	12%	2%
Cc1cc(C)n(-c2ccc(C(=O)Nc3cccc(S(=O)(=O)N4CCCC4)c3)cc2)n1	18µM*	9.2µM*	u	1	u	u
COc1ccc(C2=NOC(Cn3nc(C(=O)NCc4ccccc4OC)cc3-c3ccccc3)C2)cc1 (stereo not drawn)	23µM*	21µM*	u	3	x	x
SMILES	TDP1 cell CPT	DT40 TDP1 no CPT	ELG1 DNA repair	IL1B secr inh	RORgamma inh	VP16 counter
Cc1ccc2c(c1)CCO[C@@]21O[C@H](CCO)C[C@H](O)[C@H]1O	-14%	-10%	x	28	x	x
O=C(COC(=O)C1CCN(S(=O)(=O)c2cccc3cccnc23)CC1)c1ccccc1	-10%	-1%	-2%	-6	1%	7%
O=C(Nc1ccccc1)c1cc([N+](=O)[O-])ccc1N1CCCCC1	u	u	u	45	x	x
Cc1nc(N)sc1-c1csc(Nc2cc(N(C)C)ccc2Cl)n1	7.3µM*	13µM*	x	0	x	x
O=C(NCc1ccc(Cl)cc1)C(=O)Nc1cccc(Br)c1	-26%	-21%	x	x	x	x
CCOC(=O)C1CCCN(C(=O)c2ccccc2NC(=O)c2nsc3ccccc23)C1 (stereo not drawn)	16µM*	u	x	x	x	x
CN(C)c1ccc(C(=O)C(=O)N2CCN(c3ccccc3)CC2)cc1	u	u	x	-2	x	x
COc1ccc(-c2cc(CCC(=O)N3CCN(c4cc(C)ccc4C)CC3)[nH]n2)cc1	u	23µM*	u	-5	x	x
Cc1cc(C(=O)CN2C(=O)NC3(CCCCC3)C2=O)c(C)n1-c1ccc2c(c1)OCO2	u	21µM*	-9%	u	u	-30%
COc1cccc(OCC(=O)NNC(=O)c2ccc3ccccc3c2)c1	5%	22%	-4%	4	-3%	-13%
COc1ccc(-c2noc(N3CCC(C(=O)Nc4cccc(C)c4C)CC3)n2)cc1	u	15µM*	x	x	x	x
Cc1ccc(Cc2c(-c3ccco3)nc3ccc(C)cn23)cc1	16µM*	13µM*	x	-10	x	x
O=C(CSCc1ccccc1Br)N/N=C/c1ccccc1C(=O)O	7%	2%	-2%	12	-14%	-5%[10 µM]
O=C(NNc1cccc(Cl)n1)c1ccccc1CC[N+](=O)[O-]	10µM*	u	-13%	-9	-9%	-3%
CCOC(=O)c1c(-c2ccc(C)o2)csc1NC(=O)CN1CCN(CC)CC1	u	29µM*	-9%	-18	-1%	5%
CCc1ccc2nc(N(CCCN(C)C)C(=O)c3ccc(S(=O)(=O)N4CCCc5ccccc54)cc3)sc2c1	u	u	-13%	-98*	u	u
CCOc1ccc(CCNC(=O)CSCc2nc(-c3cccc(C)c3)oc2C)cc1OCC	u	13µM*	x	x	x	x
CCOC(=O)C1=CN(CC2CCCO2)C=C(C(=O)OCC)C1c1ccccc1C(F)(F)F (stereo not drawn)	u	18µM*	u	-11	8%	-5%[10 µM]
